A short description of assay [1]: qHTS assay to identify small molecule agonists of the NFkB signaling pathway - cell viability counter screen (AID 1159515). Note: series mostly up to about 61 µM; nearly all actives have a fitted effect of over 55% in size. The procedure, abridged:
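Using the same wells as the NFkB reporter read, ME-180 NFkB-bla cells given compounds for 5 hr were assessed for viability via CellTiter-Glo, with luminescence taken after a 30 min room-temperature incubation.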

Assay [2] can be described thus: qHTS assay to identify small molecule agonists of the endoplasmic reticulum stress response signaling pathway (AID 1159516; active = well fitted activation curve with a large enough effect in the signal ratio in the repeat runs, not every such curve was filed as active; the % refers to the signal ratio). The method, boiled down: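 An ESRE-bla HeLa cell assay: compounds were pin-transferred from DMSO onto overnight-plated cells and left 5 hr at 37 C. Substrate was then loaded for 2 hr at room temperature before reading fluorescence at 460 nm and 530 nm.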

A short description of assay [3]: qHTS assay to identify small molecule agonists of the endoplasmic reticulum stress response signaling pathway - cell viability counter screen (AID 1159517).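 Note: HeLa cells carrying an ER stress response element beta-lactamase reporter; series mostly up to about 61 µM; nearly all actives have a fitted effect of over 50% in size.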 The procedure, abridged: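 Cells, HeLa ESRE-bla; density, 1,500/well; dosing, 5 hr at 37 C, 5% CO2; readout, CellTiter-Glo luminescence after 30 min RT.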
Assay [4] is described as follows: qHTS assay to identify small molecule antagonists of the retinoid-related orphan receptor gamma (ROR-gamma) signaling pathway - cell viability counter screen (AID 1159520; active = well fitted curve in the direction sought with a large enough effect in the repeat runs; an effect the other way counts as inactive or inconclusive; note: nearly all actives have a fitted effect of over 50% in size). The method, boiled down:
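Cytotoxicity was read from cellular ATP (CellTiter-Glo luminescence) after 16 hr at 37 C with 1 uM doxycycline induction. The inducer was added 2 hr after compound transfer to Tet-on ROR gamma CHO cells.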

Assay [5] concerns the target Nuclear receptor ROR-gamma (Homo sapiens) (UniProt P51449). As to the kind of experiment: qHTS assay to identify small molecule antagonists of the retinoid-related orphan receptor gamma (ROR-gamma) signaling pathway (AID 1159521; active = well fitted curve in the direction sought with a large enough effect in the repeat runs; an effect the other way counts as inactive or inconclusive;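 note: CHO cells with doxycycline inducible ROR-gamma driving an RORE luciferase reporter; top concentration of the series differs between compounds; nearly all actives have a fitted effect of over 50% in size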). The method, boiled down:
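Tet-on ROR-gamma CHO cells with ROR response element-luciferase reporter; compounds added 2 hr before 1 uM doxycycline induction, then 16 hr at 37 C. Antagonism scored as decreased ONE-Glo luminescence.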

Assay [6] is described as follows: qHTS assay to identify small molecule agonists of the AP-1 signaling pathway (AID 1159526).
In assay [7] the target is Retinoic acid receptor RXR-alpha (Homo sapiens) (UniProt P19793). Briefly: qHTS assay to identify small molecule agonists of the RXR signaling pathway (AID 1159527). Note: nearly all actives have a fitted effect of over 35% in size. Note: potency is the fitted concentration of half-maximal effect. The method, boiled down: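 GeneBLAzer RXR-alpha-UAS-bla HEK 293T cells in 2% charcoal-stripped FBS medium were exposed to compounds for 16 hr at 37 C in agonist mode. Beta-lactamase reporter read as 460/530 nm FRET ratio after 2 hr substrate loading.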
Retinoic acid receptor RXR-alpha (Homo sapiens), sequence (P19793 whole entry, looked up): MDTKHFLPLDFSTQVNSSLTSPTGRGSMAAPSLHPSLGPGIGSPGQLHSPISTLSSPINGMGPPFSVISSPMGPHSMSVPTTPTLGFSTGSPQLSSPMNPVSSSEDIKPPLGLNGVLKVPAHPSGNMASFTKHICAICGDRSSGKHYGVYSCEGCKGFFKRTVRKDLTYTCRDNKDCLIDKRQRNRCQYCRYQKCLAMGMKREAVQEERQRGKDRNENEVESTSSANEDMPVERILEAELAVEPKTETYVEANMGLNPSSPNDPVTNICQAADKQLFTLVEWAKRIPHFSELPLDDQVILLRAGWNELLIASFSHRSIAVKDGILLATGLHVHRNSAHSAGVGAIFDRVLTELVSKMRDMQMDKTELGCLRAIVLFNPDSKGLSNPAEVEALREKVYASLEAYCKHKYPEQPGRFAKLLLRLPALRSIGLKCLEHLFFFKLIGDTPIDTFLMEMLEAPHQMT

A short description of assay [8]: qHTS assay to identify small molecule agonists of the RXR signaling pathway - cell viability counter screen (AID 1159529; active = well fitted curve in the direction sought with a large enough effect in the repeat runs; an effect the other way counts as inactive or inconclusive; note: series mostly up to about 77 µM; nearly all actives have a fitted effect of over 50% in size). The method, boiled down: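 RXR-alpha-UAS-bla HEK 293T cells in medium with 2% charcoal-stripped FBS were pre-incubated 5 hr, then compound-treated 16 hr at 37 C. Viability was read by CellTiter-Glo luminescence in the same wells as the beta-lactamase assay, with tetraoctyl ammonium bromide as positive control.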

Assay [9] in a line: qHTS assay to identify small molecule antagonists of the vitamin D receptor (VDR) signaling pathway - cell viability counter screen (AID 743225; active = well fitted curve in the direction sought with a large enough effect in the repeat runs; an effect the other way counts as inactive or inconclusive; note: nearly all actives have a fitted effect of over 50% in size). The procedure, abridged:
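VDR-UAS-bla HEK 293T cells were plated and incubated 4 h at 37C, then dosed with compound plus 3 nM (final) 1-alpha,25-dihydroxyvitamin D3 for 16 h. After the 2 h beta-lactamase read, viability in the same wells was read as CellTiter-Glo luminescence after 30 min at room temperature.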

A short description of assay [10]: qHTS assay to identify small molecule agonists of the AP-1 signaling pathway - cell viability counter screen (AID 1159525). Note: nearly all actives have a fitted effect of over 55% in size. The procedure, abridged: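 Luminescent ATP readout (Cell Titer Glo, 30 min RT), normalised to DMSO and tetra n-octyl ammonium bromide controls. Cells were ME-180 AP-1-bla in 0.5% dialyzed FBS Opti-MEM, with a 5 h, 37 °C compound exposure.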

Inconclusive results are not listed. Unmarked numbers belong to inactive results. The source made the active and inactive calls. Unless noted, calls come from the whole dose curve.

As to `Cc1ccc(O)c(C(=O)c2ccccc2)c1`, the compound was called inactive in assay [1], in assay [3], in [4] and in [5]. The Potency entry in assay [2], in assay [6], in assay [7] and in [8] was “inactive” in each case.

Turning to `CCCCCCCOC(C)=O`, the result in assay [9], in assay [1], in assay [3], in [4] and in [5] was inactive. For the same compound, the Potency result in assay [2], in assay [6], in assay [7] and in assay [8] was “inactive” each time.

For the compound `N#Cc1cc(NC(=O)C(=O)O)c(Cl)c(NC(=O)C(=O)O)c1`, the result in assay [9], in assay [1], in assay [3], in [4] and in [5] was inactive. Further, the Potency entry in assay [2], in [6], in assay [7] and in [8] was “inactive” each time.

Regarding `CCC(=O)OCCOc1ccccc1`, the outcome in assay [9], in assay [1], in assay [3], in [4] and in [5] was inactive. Also, the Potency entry in assay [2], in assay [6], in assay [7] and in [8] was “inactive” throughout.

Regarding `NS(=O)(=O)c1cc2c(cc1C(F)(F)F)NCNS2(=O)=O`, the compound was classed as inactive in [1], in assay [3], in [4] and in assay [5]. Also, the Potency result in assay [2], in assay [6], in assay [7] and in assay [8] was “inactive” throughout.

On to `CC(C)C(C)C`, for which the outcome in assay [1], in assay [3], in [4] and in [5] was inactive. For the same compound, the Potency result in assay [2], in assay [6], in assay [7] and in assay [8] was “inactive” in each case.

Turning to `CCCCCC(CC)OC(=O)CCCOc1ccc(Cl)cc1Cl` (stereo not drawn), the call in [9], in assay [1], in assay [3], in [4] and in [5] was inactive. Moreover, the Potency result in assay [2], in assay [6] and in assay [8] was “inactive” throughout. Besides, in assay [7], the Potency is 4.35 µM (active).

As to `CC(=O)OC1CCC(C(C)(C)C)CC1` (stereo not drawn), the compound was classed as inactive in assay [9], in assay [1], in assay [3], in assay [4], in [5] and in [10]. Also, the Potency entry in [2] and in assay [6] was “inactive” each time.

For the compound `O=C(O)CCCCCCCCCC(=O)O`, the call in [9], in assay [1], in assay [3], in [4], in assay [5] and in [10] was inactive. Moreover, the Potency result in assay [2], in [6] and in assay [8] was “inactive” each time.

With `CCO[Si](CC(C)C)(OCC)OCC`, the call in [1], in assay [3], in assay [4] and in [5] was inactive. The Potency entry in assay [2], in assay [6] and in [7] was “inactive” each time.

In the case of `CCc1ncc(C)[nH]1`, the result in assay [9], in [1], in [3], in assay [4], in [5] and in [10] was inactive. In addition, the Potency result in assay [2] and in [6] was “inactive” in each case.

For `COC(=O)C(c1ccccc1Cl)N1CCc2sccc2C1` (stereo not drawn), the compound was called inactive in [9], in assay [1], in assay [3], in [4] and in assay [5]. Further, the Potency result in assay [2], in [6], in assay [7] and in assay [8] was “inactive” each time.

For the compound `CC(=O)OC/C=C(/C)CCC=C(C)C`, the call in [9], in [1], in assay [3], in assay [4] and in assay [5] was inactive. Further, the Potency entry in assay [2], in assay [6], in assay [7] and in [8] was “inactive” each time.

Take `CC(=O)c1ccc2ccc3ccccc3c2c1`: the compound was classed as inactive in assay [9], in assay [1], in assay [3], in assay [4] and in assay [5]. Besides, the Potency entry in assay [2], in assay [6], in assay [7] and in assay [8] was “inactive” each time.

As for `Cc1ccc(NC(N)=O)cc1`, the compound was called inactive in assay [9], in [1], in assay [3], in assay [4] and in [5]. The Potency entry in assay [2], in [6], in [7] and in assay [8] was “inactive” in each case.

Take `CC(=O)SCC(CC(=O)c1ccc(C)cc1)C(=O)O` (stereo not drawn): the compound was classed as inactive in [9], in assay [1], in assay [3], in [4] and in assay [5]. In addition, the Potency result in [2], in assay [6] and in [7] was “inactive” in each case.

Consider `CCO/C=C1\N=C(c2ccccc2)OC1=O`, for which the call in assay [9], in [1], in assay [3], in assay [4], in [5] and in [10] was inactive. Further, the Potency entry in [2], in assay [6] and in assay [8] was “inactive” each time.

Take `Cc1nnc(C(=O)NC(C)(C)c2nc(C(=O)NCc3ccc(F)cc3)c(O)c(=O)n2C)o1`: the result in assay [9], in assay [1], in assay [3], in assay [4] and in assay [5] was inactive. The Potency entry in [2], in [6], in [7] and in [8] was “inactive” in each case.

As for `CC(C)(C)C(=O)NCCCC(=O)O`, the result in [9], in assay [1], in assay [3], in [4], in assay [5] and in [10] was inactive. The Potency entry in [2], in [6] and in assay [8] was “inactive” each time.
